RXFP1 ag – agonists of human relaxin receptor RXFP1 | Q9HBX9 | HEK293T-RXFP1 cAMP TR-FRET, 30 min; response scale: percent of porcine relaxin response, buffer zero | Potency, µM (top dose mostly 57.5 µM), without a hit: top-dose activation, usual class: activators | 370,000 tested, 0.3% active | AID 2676; active = well fitted activation curve with a large enough effect; inconclusive = small, poorly fitted or top-dose-only effect; note: potency is the fitted concentration of half-maximal effect; % is set by controls: 0 for no effect and ±100 for the full control effect; nearly all actives have a fitted effect of over 60% in size
Target sequence (Q9HBX9 whole entry, looked up): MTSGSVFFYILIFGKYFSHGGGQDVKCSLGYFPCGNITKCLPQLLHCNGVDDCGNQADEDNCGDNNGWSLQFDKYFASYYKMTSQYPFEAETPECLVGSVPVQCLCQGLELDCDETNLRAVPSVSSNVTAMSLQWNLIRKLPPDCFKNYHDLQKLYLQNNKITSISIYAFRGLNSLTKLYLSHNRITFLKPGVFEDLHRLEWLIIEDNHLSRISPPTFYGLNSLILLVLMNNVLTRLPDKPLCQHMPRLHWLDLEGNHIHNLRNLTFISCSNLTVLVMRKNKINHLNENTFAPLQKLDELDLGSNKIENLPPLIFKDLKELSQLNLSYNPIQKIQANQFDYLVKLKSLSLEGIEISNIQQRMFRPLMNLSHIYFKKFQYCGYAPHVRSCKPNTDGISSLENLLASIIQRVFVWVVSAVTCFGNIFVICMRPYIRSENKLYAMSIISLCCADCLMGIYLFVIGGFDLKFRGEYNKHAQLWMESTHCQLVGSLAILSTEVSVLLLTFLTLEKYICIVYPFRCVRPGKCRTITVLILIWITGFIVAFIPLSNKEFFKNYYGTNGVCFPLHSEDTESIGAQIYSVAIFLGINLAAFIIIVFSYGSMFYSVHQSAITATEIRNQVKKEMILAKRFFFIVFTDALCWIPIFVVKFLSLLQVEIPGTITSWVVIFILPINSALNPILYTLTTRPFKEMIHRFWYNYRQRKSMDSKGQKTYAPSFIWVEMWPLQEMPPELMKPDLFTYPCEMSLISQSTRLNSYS
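HEK293T cells stably expressing RXFP1 were pretreated with the PDE4 inhibitor Ro 20174, exposed to compounds for 30 min at 37C, lysed, and cAMP was read by TR-FRET. Data normalized to buffer (basal) and 29 nM porcine relaxin (100%).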
RXFP1 antag – antagonists of human relaxin receptor RXFP1; Q9HBX9; 350,000 tested, 0.59% active; HEK293-RXFP1, relaxin-stimulated cAMP HTRF, 30 min; stronger effect = lower value; activity change, negative = inhibition, % at 57.5 µM;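 active = activity change of -60% or lower, but not beyond a set lower limit; inconclusive = change between -60% and -40%, or beyond the set limit; inactive = change above -40%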; note: % is set by controls: 0 for no effect and ±100 for the full control effect
gsp ag – agonists of gsp mutant (McCune-Albright syndrome); gsp mutant cells, cAMP HTRF, 30 min; Potency, µM (titrated, usually from 76.9 µM), for the others: top-dose activation (cAMP increase), actives largely listed as activators; 340,000 tested, 0.13% active; active = well fitted activation curve with a large enough effect; inconclusive = small, poorly fitted or top-dose-only effect, or another doubt; inactive = no such curve, though single readings can be large or run the other way; cell line not stated here;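 note: phosphodiesterase inhibitor Ro 20-1724 added with compounds to block cAMP breakdown; potency is the fitted concentration of half-maximal effect; nearly all actives have a fitted effect of over 60% in size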
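Cells stably selected in G418 were plated at 2000/well, grown 16-24 hr, then given compounds in DMSO with the PDE inhibitor […] (300 uM solution added) for 30 min at 37C; cAMP was read by HTRF.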
gsp antag – antagonists of gsp mutant (McCune-Albright syndrome); 340,000 tested, 0.4% active; AID 624288; Potency, µM (titrated, usually from 76.9 µM), for inactives: top-dose activity change, negative = inhibition, most hits filed as inhibitors; gsp-mutant cells, cAMP HTRF, 30 min; calls by dose curve; cell line not stated here;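 note: intracellular cAMP measured with PDE inhibitor Ro 20-1724 present during compound exposure; potency is the fitted concentration of half-maximal effect; % is set by controls: 0 for no effect and ±100 for the full control effect; nearly all actives have a fitted effect of over 65% in size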
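HTRF cAMP measurement after 30 min RT detection following 30 min, 37C compound treatment alongside […] (added as 300 uM solution) in G418-selected cells seeded at 2000/well and grown 16–24 h.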
* hit, by the source's call; ? = inconclusive; / = no result shown; ! = not active in a repeat; [ ] = dose if it differs, or a comment. Most compounds without a hit are left out; they make up all but 0.9% or so of the library.

SMILES	RXFP1 ag	RXFP1 antag	gsp ag	gsp antag
Cc1cccc(C)c1NC(=O)CN1C(=O)c2ccccc2Sc2ncccc21	2%	/	/	/
CC(=O)c1ccc(N2CCN(c3ccc(C(N)=O)cc3[N+](=O)[O-])CC2)cc1	0%	6	4%	32µM*
COc1ccc(N2CC(NS(=O)(=O)c3cccs3)CC2=O)cc1OC (stereo unspecified)	-1%	-82*	19%[15.4 µM]	5%
CN(C)CCCN(C(=O)c1ccc2c(c1)CCCC2)c1nc2c(F)cccc2s1	2%	-74*	18%[15.4 µM]	5%
CC(=O)N(C1CC(C)C(C#N)(C#N)C1(C#N)C#N)N(C)C (stereo unspecified)	2%	-19	4%[15.4 µM]	11%
O=C(NNc1cc(N2CCOCC2)nc(N2CCOCC2)n1)c1ccc(Cl)c(Cl)c1	0%	3	?	-4%
COc1cc(OC)c(NC(=O)CCCn2nc(C)c3sc4ccccc4c3c2=O)cc1Cl	11%	-18	/	/
Cc1nc(SCC(=O)NC2CC2)c2c(C)c(C)sc2n1	16%	-6	10%[15.4 µM]	-4%
C=CCSc1nnc(NC(=O)c2cccc(S(=O)(=O)N(C)c3ccccc3)c2)s1	-2%	-28	-1%	40µM*
CCc1ccc2oc(-c3ccc(OC)cc3)cc(=Nc3c(C)n(C)n(-c4ccccc4)c3=O)c2c1	2%	-23	-1%	28µM*
O=C1c2[nH]nc(-c3ccc(F)cc3)c2C(c2ccccc2F)N1c1ccccc1 (stereo unspecified)	6%	-68*	/	/
Cc1ccc(NC(=O)CN2C(=O)CSc3ccc(S(=O)(=O)N4CCCC4)cc32)c(C)c1	1%	16	/	/
CCOC(=O)c1c(CN2CCN(C)CC2)n(-c2ccccc2)c2cc(Br)c(O)cc12	-3%	-17	19%	-21%
NC(=O)c1ccc(N2CCN(c3ccc(O)cc3)CC2)c([N+](=O)[O-])c1	-1%	?	-1%[15.4 µM]	-7%
CC(=O)OCC(=O)C1CCC2C3CC=C4CC(O)CCC4(C)C3CCC12C (stereo unspecified)	0%	/	/	0%
CC1CN(Cc2c(O)ccc3c2oc(=O)c2ccccc23)CC(C)O1 (stereo unspecified)	25%	7	28µM*	0%
CC(=O)Nc1ccc(NC(=O)CSc2ccc3nnc(-c4ccccn4)n3n2)cc1	8.9µM*	2	?	30%
CCc1nonc1NC(=O)c1oc2cc(C)c(C)cc2c1C	-2%	12	-3%	1%
Cc1ccc2[nH]cc(C(c3ccccc3)c3ccc(C)s3)c2c1 (stereo unspecified)	1%	?	/	/
O=c1c2sc3ccccc3c2n(Cc2cccc(F)c2)c(=O)n1CCc1ccccc1	3%	/	/	/
CCOC(=O)c1c(C)n(-c2ccc(C)cc2)c2ccc(OCC(O)CN3CCN(C)CC3)cc12 (stereo unspecified)	0%	-86*	-25%	11%
COc1ccc(CCNc2nc(C)nc3c2oc2ccccc23)cc1OC	1%	?	12%	40µM*
CC(C)CC(=O)Nc1cccc(C(=O)Nc2ccccc2C(=O)O)c1	1%	-17	12%	32µM*
NNC(=O)CSc1nc(-c2ccccc2)nc2c1CCCC2	0%	-69*	12%	-6%
CCc1nc(N2CCN(S(C)(=O)=O)CC2)c2c3c(sc2n1)CCCC3	0%	-5	0%	?
SMILES	RXFP1 ag	RXFP1 antag	gsp ag	gsp antag
COc1ccc(S(=O)(=O)NCCc2c[nH]c3ccc(C)cc23)cc1	1%	-8	?	32µM*
Cc1ccc(NC(=O)C2SC(=Nc3ccccc3)C(C(=O)Nc3ccc(Cl)cc3)=C2N)cc1 (stereo unspecified)	-1%	-66*	-9%[15.4 µM]	-8%
O=C1Nc2ccc(S(=O)(=O)Nc3ccccc3O)c3cccc1c23	-1%	-5	/	/
O=C1/C(=C/c2ccc([N+](=O)[O-])cc2)Oc2cc(O)ccc21	-1%	-6	1%[15.4 µM]	22µM*
Cc1cc(C)nc(SCc2cc(=O)c(OC(=O)c3ccc(S(=O)(=O)N(C)C)cc3)co2)n1	1%	/	-6%	-20%
CCC1(c2ccccc2)SC(N)=NC1=O (stereo unspecified)	/	1	-82%	-4%
CCN(CC)S(=O)(=O)c1ccc(C(=O)Nc2ccc(Cc3ccncc3)cc2)cc1	0%	-20	35%	50µM*
CCN(CC)S(=O)(=O)c1cccc(NC(=O)c2cc3ccccc3o2)c1	4%	4	1%	?
O=C(COc1ncnc2cc([N+](=O)[O-])ccc12)N(CCc1ccccc1)Cc1ccccc1	10%	0	?	28µM*
Cc1cc(-c2ccc(S(=O)(=O)NCc3ccc(F)cc3)cc2)on1	2%	0	-48%	0.79µM*
CC(C)(C)OC(=O)NCCCCCc1nnc(SCC(=O)Nc2cccc(Cl)c2)o1	2%	-3	13%	35µM*
N#Cc1c(-c2ccccc2)nc(SCC(=O)NC2CCCCC2)[nH]c1=O	22µM*	-1	?	6%
COc1ccc(N2CCN(CC(=O)c3ccc(Cl)cc3)CC2)cc1	-4%	-21	2%	-6%
CC1CC(C)CN(C(=O)CCCn2c(=S)[nH]c3ccccc3c2=O)C1 (stereo unspecified)	0%	-97*	-8%	-1%
CN(C)C(=O)NC1c2ccccc2-c2ccccc21	-1%	2	?	12%
CCOC(=O)c1c(NC(=S)NCCc2ccccc2)sc2c1CC(C(C)C)OC2 (stereo unspecified)	0%	15	29%	-6%
CCn1c(=S)[nH]c2scc(-c3cccs3)c2c1=O	16µM*	-14	?	-18%
Cc1ccc(S(=O)(=O)Nc2ccccc2-c2ccccc2NS(=O)(=O)c2ccc(C)cc2)cc1	-4%	-16	-3%	40µM*
Cc1ccc(S(=O)(=O)CC(=O)N2CCN(c3nc4c(F)cccc4s3)CC2)cc1	0%	-10	/	/
O=C(Cn1ccc2cc(S(=O)(=O)N3CCCCCC3)ccc21)NCc1ccccc1Cl	-2%	-4	/	/
c1ccc(N2CC3CCc4ccccc4C3=N2)cc1 (stereo unspecified)	19%	5	10µM*	9%
COc1ccc(OC)c(NC(=O)c2nc(SCc3ccc(F)cc3)ncc2Cl)c1	0%	-1	/	/
O=C1CC(c2ccc(Br)cc2)c2c(ccc3ccccc23)N1 (stereo unspecified)	2%	?	/	/
Cc1cc(C)cc(NC(=O)COC(=O)c2n[nH]c3ccccc23)c1	1%	-25	-25%[15.4 µM]	10µM*
Cc1ccccc1S(=O)(=O)Cc1ccc(C(=O)N(C)C2CCCCC2)o1	1%	-5	?	50µM*
O=c1oc2ccc3ccccc3c2cc1-c1nnc(Nc2ccc(F)cc2)s1	-2%	12	/	/
COc1cc(C(=O)Nc2nc(-c3ccc(F)cc3)cs2)ccc1OCC(=O)N1CCOCC1	-2%	-25	-8%	35µM*
CCOC(=O)CNC(=O)Nc1cc(C(=O)NCc2ccc(C(C)C)cc2)ccc1N1CCCC1	-2%	-16	/	/
COc1cc(/C=C(\CCC(=O)O)c2nc3ccccc3s2)ccc1OCC(=O)Nc1c(Cl)cccc1Cl	/	-3	-48%	28µM*

High-throughput results as filed in PubChem.
